Assay results taken from the supplement of paper PMC11417369.
± gives the standard deviation of the averaged measurements. The full ranking holds about 25,000 sequences; the median of “ln(normalized median fluorescence intensity)” is about 10, and the highest 2% start at about 12. This excerpt belongs to a sample that is enriched for the highest values.

System: PfAP2-G AP2 domain (GST-tagged)
Assay: gcPBM binding intensity (ln(normalized median fluorescence intensity)); higher = stronger DNA binding
Summary of the method: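 An Agilent 4 × 180k array carrying primer-extended double-stranded 36-bp intergenic genomic probes and negative controls received GST-tagged P. falciparum DNA-binding domains expressed in E. coli, about 25 μg on average, for 1 h. The binding buffer contained 1× PBS, 1% milk, 0.2 mg/ml BSA, 0.5% salmon testes DNA and 0.03% Triton X-100. Binding intensity is the top Masliner-normalised natural-log median intensity across replicate spots of either probe orientation, read after Alexa488 anti-GST antibody staining and a 488 nm scan.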

| Sequence | gcPBM binding intensity (ln) |
| --- | --- |
| GTACAAATGTTGTGTATATATACACACATACATATA [XGTACX_negctrl_site276] | 10.9 ± 0.46 |
| TATATATATATATGTTGTACTTTTAATTTAAATGTA [XGTACX_site4239] | 11.6 ± 0.94 |
| AAAACATATTTTAAAAGTACTTGAAAAAAAATTTTC [XGTACX_site3940] | 11 ± 0.56 |
| AAAAAAAAGAAAAACACACACATATATATATATAAT [CACACA_site4707] | 9.72 ± 0.042 |
| TCATACATTTTCCTTGCACACATTTATAATTAATGT [CACACA_site614] | 10.5 ± 0.17 |
| AATAATTGTTAAAGGTGTACAATACGTATGTAAGAA [XGTACX_site1328] | 11.5 ± 0.95 |
| CAACATATGCATATGTGTACATATTTTATTTTCAAC [XGTACX_site2237] | 11.7 ± 1.1 |
| AAATTATTTCTTTGCGCATGTAGCTTTTATACTATT [TGCATGCA_site819] | 9.98 ± 0.16 |
| ATTTTTTTTTTTTTTTTGGGGGGGTATACTTTTAAA [CACACA_negctrl_site1020] | 11.9 ± 0.77 |
| TGTTTCTAAAAAAAAGGTACACATATATATAATATA [XGTACX_site3217] | 11.4 ± 0.93 |
| ATATATTGAACATATTGTACATTTTGTTAATATTTT [XGTACX_site7622] | 10.7 ± 0.43 |
| AATTTTGAGATGTGGTGTACACAAAATTAGTTAGAC [XGTACX_site7033] | 11.7 ± 0.98 |
| TATAGGTAAATGGACACACACATATTTATATTTATA [CACACA_site7683] | 10.9 ± 0.58 |
| TAAATACATAGATGTACACACATTACAGATGTACAT [CACACA_site4692] | 11.7 ± 0.98 |
| AAATAAAGAAATATATGTACATATATATATATATAT [XGTACX_site5131] | 11.3 ± 0.43 |
| CTTTAAAACCGGTACTGTACACATAGTATTATTATC [XGTACX_site2602] | 11.6 ± 0.8 |
| ATATGTTCCGAAGGTTGTACACACATAGAAATATAC [XGTACX_site8227] | 11.6 ± 1 |
| TTATCACATTATTGCACACACATAAAGAAAAAAATA [CACACA_site2841] | 10.4 ± 0.5 |
| TATTTTTTTTTTATATGTACATAATTTCAAATAAAT [XGTACX_site7747] | 11.4 ± 0.83 |
| TTTATACTTTCAAAATGTACATATATATATATATAT [XGTACX_site6241] | 11.1 ± 0.63 |
| CATTATGTTGTAAATACACACATACAGATACATACA [CACACA_site4565] | 10.3 ± 0.16 |
| ACGTTTTTGAGTAGTACACACACAATAAGGATGGAT [CACACA_site9044] | 11.5 ± 0.97 |
| TAAAAATATATGTATACACACATATATATATATATA [CACACA_site3951] | 10 ± 0.38 |
| TCCTTACCTATTAAAGCATGCTCGAATATATATTTT [TGCATGCA_site53] | 9.81 ± 0.18 |
| CACACCCACAAAAACACACACAAAGGTGTTCTTATA [CACACA_site1293] | 10 ± 0.13 |

| Sequence | gcPBM binding intensity (ln) |
| --- | --- |
| TTTTTTTTTTTGTTCACACATATACTTTTATTTTGG [CACACA_site4250] | 10.2 ± 0.23 |
| TACATATACATATACACACACACACCCAAATAAATA [CACACA_site1344] | 10.3 ± 0.35 |
| AATAATGTATGAAATAAACACACAAGTAAGTACATA [CACACA_site8776] | 11.7 ± 0.91 |
| ATATATACATATATATGTACGTATATTTTTATTTCT [XGTACX_site6198] | 11.6 ± 1.1 |
| AAAAAAAAAAAGTACACACATACATATAAATATATA [CACACA_site1809] | 11.6 ± 0.95 |
| CAGAAATATTAATGCTGTACGGAATACATATATTTT [XGTACX_site539] | 10.9 ± 0.6 |
| GAGATATAAAAGTGTACACATATTGTTATCCATATT [CACACA_site5441] | 11.8 ± 1 |
| TTCATCTTAAAATTGGGTACATAACACAAAGTATAA [XGTACX_site1894] | 11.3 ± 0.93 |
| AAAAAAAAAATTGAAAGTACACAAATGGGGTATTAT [XGTACX_site3960] | 11.5 ± 0.87 |
| TAATATAGTATAGTATGTACATATAATTAGAATATT [XGTACX_site4053] | 11.3 ± 0.77 |
| TATTTGTTTTTATATAGTACATAAATATATATATAT [XGTACX_site7834] | 10.9 ± 0.61 |
| TAATATTTATAAAATAGTACACAGAAAAAGCATTTT [XGTACX_site8948] | 11.4 ± 0.88 |
| GTTGGGTAATTCGTAACACACATAAAATATATATAA [CACACA_site3986] | 10.13 ± 0.099 |
| GGTAGTTATTATCTCCGTACTTATAAAGAAAAAAGG [XGTACX_site4674] | 10.9 ± 0.63 |
| AAAAAATAATTGAAGTGTACGTACAATGATTTTACT [XGTACX_site7663] | 11.8 ± 1.1 |
| TATATTTATAAGTGTACACATTATATAAATCCCTAT [CACACA_site6122] | 11.7 ± 1.1 |
| AAAACTATAATGAATAGTACATAAAAATGGATATAT [XGTACX_site6056] | 11 ± 0.5 |
| TTTTTTTTTGGGTGTACACATGAATATATATTTTTT [CACACA_site5254] | 11.7 ± 0.95 |
| TTGTAATTATTAAACACACACAAAATATATATAATA [CACACA_site2523] | 10.3 ± 0.18 |
| TAAGTCATATAAATGTGTACATAAAAAAAAAAAATG [XGTACX_site1645] | 11.6 ± 1 |
| AGAAAAAAAAAAAGTACACACATATAATATATATAT [CACACA_site2973] | 11.6 ± 1.2 |
| CACCCACCCACATACACACACATACACATATATATA [CACACA_site1722] | 10.2 ± 0.25 |
| CAACATTTATATTTTACACACATCATTTAAGCGCTT [CACACA_site992] | 10.09 ± 0.078 |
| AAATCATATTCTTATTTTATTTTTTTTATTTTTTAT [XGTACX_negctrl_site166] | 9.55 ± 0.17 |
| AATGATTGATTTTATTGTACGTACTCGGAATATGGT [XGTACX_site4976] | 11.8 ± 1 |

| Sequence | gcPBM binding intensity (ln) |
| --- | --- |
| TAATTATTATTAATAGTACACACTATGGCATTTCAA [CACACA_site2488] | 11.1 ± 0.84 |
| TGCACAAAATTATGCACACACCTAAAATTAATTTTT [CACACA_site5596] | 10.2 ± 0.21 |
| AGGTGCAAAAATAAAACATGCAAAAATAAAAATGAA [TGCATGCA_site502] | 10.07 ± 0.028 |
| ATATATATATATATATGTACATATTTGATTTTTCTT [XGTACX_site8171] | 11.1 ± 0.79 |
| ATATTTTTGTTCAGGAGTACAGTTCAAGATGAAAAT [XGTACX_site4178] | 11.6 ± 0.99 |
| ATTCATTTTTTGGGGGGTACACCCTTTTAAACATTT [XGTACX_site4797] | 11.8 ± 1.3 |
| GAAAAAGACAAAAGGTGTACAATATGAAATATATAT [XGTACX_site373] | 11.5 ± 0.86 |
| TAATTTTCATAATTTTGTACTTAACGTTTTACCTTG [XGTACX_site8048] | 10.9 ± 0.5 |
| AATTCTTTTTTCAACACACACACACCCGAAAATATA [CACACA_site3111] | 10.3 ± 0.28 |
| ACAGATATACATAAAAAAAAAATAATTTTACATATA [CACACA_negctrl_site929] | 9.765 ± 0.049 |
| GAATGTCTAATTTTGATGCACACTTTTGTGCAATTA [CACACA_site2902] | 10.2 ± 0.24 |
| GGGGGTAGGGGAAGAAGTACAATGATCACTACAGTA [XGTACX_site1169] | 11.9 ± 1.3 |
| GTTATTAAAAACGGGTGTACACATATATAAATATAT [XGTACX_site1234] | 11.6 ± 0.86 |
| AATTTTCAATAGTATACACACAATTCTATAAATATA [CACACA_site6650] | 9.84 ± 0.042 |
| CAATAAAAATTAAAATGTACAAATAAATATAAATAT [XGTACX_site7265] | 10.8 ± 0.29 |
| TGAAAATAATTATAGGTGCATAAACATACGGATCTT | 10.21 ± 0.021 |
| CACTTTATACGTAATTGTACTTTTTCTTTTTTTTAT [XGTACX_site3175] | 11.5 ± 0.86 |
| ATAAAAATAAACATACGTACTTACACGAATATACAT [XGTACX_site5989] | 11.1 ± 0.65 |
| TTCAATATACATATGTGTACTAAAATAAATAGAAAA [XGTACX_site5708] | 11.3 ± 0.83 |
| TTTATGGAATAATCACGTACACACAAGAAAAAAAAA [XGTACX_site985] | 11.4 ± 0.91 |
| TCTTTTTGTTCGTGTACACACATGAAATTTATAAAA [CACACA_site1619] | 11.8 ± 1.1 |
| ATAACTTTATTTTCCTGTACACACATTTGACATATT [XGTACX_site7192] | 11.4 ± 0.73 |
| CAACACTTTCAAAAATGTACGTACAAATGTATTTTA [XGTACX_site6713] | 11.7 ± 0.76 |
| AAATGCGCCATGTGTACACATATATATATATATATA [CACACA_site4649] | 11.5 ± 0.88 |
| TAAAAATTAAAGTGTACACATATATATATATATATA [CACACA_site4781] | 11.6 ± 0.97 |

| Sequence | gcPBM binding intensity (ln) |
| --- | --- |
| TTATATTTTATTATGTGTACGTATATAATATAATAT [XGTACX_site6230] | 11.6 ± 0.97 |
| ATGACATGTTCTAAATGTACATTTTTTAACCCTTTT [XGTACX_site1858] | 10.8 ± 0.4 |
| ATATATATATATATATGTACATATATTTTTATTTAT [XGTACX_site3508] | 11.2 ± 0.76 |
| AAGATAAAATTATGTAGTACAAAAAAAAATAAAAAA [XGTACX_site139] | 11.7 ± 0.91 |
| TATATCTCTTTATTCACACATACGTTTTAAAATAAT [CACACA_site5542] | 10.2 ± 0.13 |
| TATATTTATACAATATGTACATATTATATATATATA [XGTACX_site3098] | 11 ± 0.59 |
| TAGTATAATATGAACACACACACACGCACAAAAAAA [CACACA_site7035] | 10.4 ± 0.2 |
| AAAAAAAAATAAAAAAGTACAGGTAAATATATATAT [XGTACX_site5812] | 11.5 ± 1.2 |
| TATAAATATATATTTTGTACTTAATATAAATTTATA [XGTACX_site7996] | 11 ± 0.62 |
| ATTTTTTTTTTTATTTTCTTTGAGATTATCTTAATT [CACACA_negctrl_site1209] | 9.78 ± 0.14 |
| TTATATATTTATAAATGTACATATAATTTTTTTATA [XGTACX_site4696] | 11.1 ± 0.67 |
| TTGAAAATGAAAAAATGTACTTAAAAAAAAGGAACA [XGTACX_site8664] | 11.2 ± 0.71 |
| ATATATATATATATATGTACGTACTCAGTTATGCCT [XGTACX_site453] | 11.7 ± 1.2 |
| ATAAATCATAAGGAGAGTACATAAATAAAATAATCA [XGTACX_site8825] | 11.2 ± 0.71 |
| ATAATATAACACAAATGTACAAAAAATAAATAAATA [XGTACX_site385] | 10.7 ± 0.4 |
| CTATTTTGGATGTGTACACATATATATATTTATATT [CACACA_site5706] | 11.7 ± 0.85 |
| TTCTTTTTTATTTATACATGCAATAAAAAATTGATT [TGCATGCA_site730] | 9.925 ± 0.064 |
| TATATTTTTATTGAACGTACAAAAAGTCGAAAACAG [XGTACX_site3967] | 11.4 ± 0.74 |
| TATATTAAAATTTACTGTACTTTTTTTATTTTAAAA [XGTACX_site4077] | 11.6 ± 1.1 |
| TATATATACATATACACACACACACCCATATATATA [CACACA_site2246] | 10.1 ± 0.2 |
| ATATATATAATATAGGTGCACTACTTATTTAAAAAA | 10.5 ± 0.36 |
| TAAAAGTTCACCTGTACACACATATAAATATGTACA [CACACA_site6901] | 11.7 ± 0.85 |
| TCTTTTTACACCTCTTACATAAAACAAAATAAGGGG [XGTACX_negctrl_site12] | 10.7 ± 0.38 |
